The supplement of paper PMC8728848
Many of the other results were omitted from the sample, so the strongest signals are more common in it than they were.

Key:
Assay in all cases: glycan array binding signal (z-score within array); higher = stronger binding
Conditions in all cases: glycan notation: IUPAC condensed, linker removed
[1] = target: Fuc(a1-2)Gal(b1-3)GlcNAc(b1-2)Man(a1-3)[Fuc(a1-2)Gal(b1-3)GlcNAc(b1-2)Man(a1-6)]Man(b1-4)GlcNAc(b1-4)GlcNAc
Procedure, shortened: (§1)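 Glycan array binding is given as a within-array Z-score, which can be read as non-binding when negative. The arrays, 3228 of them, came from the Consortium for Functional Glycomics database and were retained only where the protein sequence was available. Z-scores were averaged across arrays of the same protein sequence at different concentrations or buffers and across linkers.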

[2] = target: Fuc(a1-2)Gal(b1-3)[Fuc(a1-4)]GlcNAc(b1-2)Man(a1-3)[Fuc(a1-2)Gal(b1-3)[Fuc(a1-4)]GlcNAc(b1-2)Man(a1-6)]Man(b1-4)GlcNAc(b1-4)[Fuc(a1-6)]GlcNAc(b1-4)[Fuc(a1-6)]GlcNAc
Procedure, shortened: as §1

[3] = target: Fuc(a1-2)Gal(b1-4)GlcNAc(b1-2)Man(a1-3)[Fuc(a1-2)Gal(b1-4)GlcNAc(b1-2)Man(a1-6)]Man(b1-4)GlcNAc(b1-4)GlcNAc
Procedure, shortened: as §1

[4] = target: Fuc(a1-2)Gal(b1-4)[Fuc(a1-3)]GlcNAc(b1-3)GalNAc
Procedure, shortened: as §1

[5] = target: Fuc(a1-2)[Gal(a1-3)]Gal(b1-3)GalNAc(b1-3)Gal(a1-4)Gal(b1-4)Glc
Procedure, shortened: as §1

[6] = target: Fuc(a1-2)[Gal(a1-3)]Gal(b1-3)GlcNAc(b1-2)Man(a1-3)[Fuc(a1-2)[Gal(a1-3)]Gal(b1-3)GlcNAc(b1-2)Man(a1-6)]Man(b1-4)GlcNAc(b1-4)[Fuc(a1-6)]GlcNAc
Procedure, shortened: as §1

[7] = target: Fuc(a1-2)[GalNAc(a1-3)]Gal(b1-3)GalNAc(a1-3)[Fuc(a1-2)]Gal(b1-4)GlcNAc
Procedure, shortened: as §1

[8] = target: Fuc(a1-2)[GalNAc(a1-3)]Gal(b1-3)GlcNAc(b1-2)Man(a1-3)[Fuc(a1-2)[GalNAc(a1-3)]Gal(b1-3)GlcNAc(b1-2)Man(a1-6)]Man(b1-4)GlcNAc(b1-4)GlcNAc
Procedure, shortened: as §1

[9] = target: Fuc(a1-2)[GalNAc(a1-3)]Gal(b1-4)GlcNAc(b1-2)Man
Procedure, shortened: as §1

[10] = target: Fuc(a1-2)[GalNAc(a1-3)]Gal(b1-4)GlcNAc(b1-6)GalNAc
Procedure, shortened: as §1

[11] = target: Fuc(a1-3)[Gal(b1-4)]GlcNAc(b1-6)GalNAc
Procedure, shortened: as §1

Fuc(b1-3)GlcNAc = target: Fuc(b1-3)GlcNAc
Procedure, shortened: as §1

Gal(a1-3)Gal = target: Gal(a1-3)Gal
Procedure, shortened: as §1

[12] = target: Gal(a1-3)Gal(b1-4)[Fuc(a1-3)]GlcNAc
Procedure, shortened: as §1

[13] = target: Gal(a1-4)Gal(b1-4)GlcNAc(b1-2)Man(a1-3)[Gal(a1-4)Gal(b1-4)GlcNAc(b1-2)Man(a1-6)]Man(b1-4)GlcNAc(b1-4)GlcNAc
Procedure, shortened: as §1

[14] = target: Gal(b1-3)GlcNAc(b1-3)Gal(b1-4)GlcNAc(b1-3)Gal(b1-4)GlcNAc(b1-2)[Gal(b1-3)GlcNAc(b1-3)Gal(b1-4)GlcNAc(b1-3)Gal(b1-4)GlcNAc(b1-6)]Man(a1-6)[Gal(b1-3)GlcNAc(b1-3)Gal(b1-4)GlcNAc(b1-3)Gal(b1-4)GlcNAc(b1-2)Man(a1-3)]Man(b1-4)GlcNAc(b1-4)[Fuc(a1-6)]GlcNAc
Procedure, shortened: as §1

[15] = target: Gal(b1-3)GlcNAc(b1-3)GalNAc
Procedure, shortened: as §1

[16] = target: Gal(b1-3)[Neu5Ac(a2-6)]GlcNAc(b1-4)Gal(b1-4)Glc
Procedure, shortened: as §1

Gal(b1-4)Gal = target: Gal(b1-4)Gal
Procedure, shortened: as §1

[17] = target: Gal(b1-4)GlcNAc(b1-2)Man(a1-3)[Gal(b1-4)GlcNAc(b1-2)Man(a1-6)]Man(b1-4)GlcNAc(b1-4)[Fuc(a1-6)]GlcNAc
Procedure, shortened: as §1

[18] = target: Gal(b1-4)GlcNAc(b1-2)[Gal(b1-4)GlcNAc(b1-4)]Man(a1-3)[GlcNAc(b1-4)][Gal(b1-4)GlcNAc(b1-2)[Gal(b1-4)GlcNAc(b1-6)]Man(a1-6)]Man(b1-4)GlcNAc(b1-4)GlcNAc
Procedure, shortened: as §1

[19] = target: Gal(b1-4)GlcNAc(b1-3)Gal(b1-3)GlcNAc
Procedure, shortened: as §1

[20] = target: Gal(b1-4)GlcNAc(b1-3)Gal(b1-4)GlcNAc(b1-2)Man(a1-3)[Gal(b1-4)GlcNAc(b1-3)Gal(b1-4)GlcNAc(b1-2)Man(a1-6)]Man(b1-4)GlcNAc(b1-4)[Fuc(a1-6)]GlcNAc
Procedure, shortened: as §1

[21] = target: Gal(b1-4)GlcNAc(b1-3)Gal(b1-4)GlcNAc(b1-2)[Gal(b1-4)GlcNAc(b1-3)Gal(b1-4)GlcNAc(b1-6)]Man(a1-6)[Gal(b1-4)GlcNAc(b1-3)Gal(b1-4)GlcNAc(b1-2)Man(a1-3)]Man(b1-4)GlcNAc(b1-4)GlcNAc
Procedure, shortened: as §1

[22] = target: Gal(b1-4)GlcNAc(b1-3)Gal(b1-4)GlcNAc(b1-2)[Gal(b1-4)GlcNAc(b1-3)Gal(b1-4)GlcNAc(b1-6)]Man(a1-6)[Gal(b1-4)GlcNAc(b1-3)Gal(b1-4)GlcNAc(b1-2)Man(a1-3)]Man(b1-4)GlcNAc(b1-4)[Fuc(a1-6)]GlcNAc
Procedure, shortened: as §1

[23] = target: Gal(b1-4)GlcNAc(b1-3)Gal(b1-4)GlcNAc(b1-3)Gal(b1-4)GlcNAc(b1-3)Gal(b1-4)GlcNAc(b1-2)Man(a1-3)[Gal(b1-4)GlcNAc(b1-3)Gal(b1-4)GlcNAc(b1-3)Gal(b1-4)GlcNAc(b1-3)Gal(b1-4)GlcNAc(b1-2)Man(a1-6)]Man(b1-4)GlcNAc(b1-4)GlcNAc
Procedure, shortened: as §1

[24] = target: Gal(b1-4)GlcNAc(b1-3)[GlcNAc(b1-6)]Gal(b1-4)GlcNAc
Procedure, shortened: as §1

[25] = target: Gal3S(b1-3)[Fuc(a1-4)]GlcNAc
Procedure, shortened: as §1

Gal6S(b1-3)GlcNAc6S = target: Gal6S(b1-3)GlcNAc6S
Procedure, shortened: as §1

Gal6S(b1-4)GlcNAc = target: Gal6S(b1-4)GlcNAc
Procedure, shortened: as §1

[26] = target: GalNAc(b1-4)GlcNAc(b1-2)Man(a1-3)[GalNAc(b1-4)GlcNAc(b1-2)Man(a1-6)]Man(b1-4)GlcNAc(b1-4)GlcNAc
Procedure, shortened: as §1

GalNAc3S(b1-4)GlcNAc = target: GalNAc3S(b1-4)GlcNAc
Procedure, shortened: as §1

[27] = target: GlcNAc(b1-2)Man(a1-3)[GlcNAc(b1-2)Man(a1-6)]Man(b1-4)GlcNAc(b1-4)GlcNAc
Procedure, shortened: as §1

[28] = target: GlcNAc(b1-3)Gal(b1-4)GlcNAc(b1-3)Gal(b1-4)GlcNAc(b1-3)Gal(b1-4)GlcNAc(b1-2)Man(a1-3)[GlcNAc(b1-3)Gal(b1-4)GlcNAc(b1-3)Gal(b1-4)GlcNAc(b1-3)Gal(b1-4)GlcNAc(b1-2)Man(a1-6)]Man(b1-4)GlcNAc(b1-4)GlcNAc
Procedure, shortened: as §1

[29] = target: GlcNAc(b1-3)[GlcNAc(b1-6)]GalNAc
Procedure, shortened: as §1

[30] = target: GlcNAc(b1-4)GlcNAc(b1-4)GlcNAc(b1-4)GlcNAc(b1-4)GlcNAc
Procedure, shortened: as §1

[31] = target: Man(a1-2)Man(a1-3)[Man(a1-2)Man(a1-6)]Man
Procedure, shortened: as §1

[32] = target: Man(a1-2)Man(a1-3)[Man(a1-6)]Man(a1-6)[Man(a1-2)Man(a1-3)]Man(b1-4)GlcNAc(b1-4)GlcNAc
Procedure, shortened: as §1

[33] = target: Neu5Ac(a2-3)Gal(b1-4)GlcNAc(b1-2)Man(a1-3)[GlcNAc(b1-4)][Neu5Ac(a2-3)Gal(b1-4)GlcNAc(b1-2)Man(a1-6)]Man(b1-4)GlcNAc(b1-4)GlcNAc
Procedure, shortened: as §1

[34] = target: Neu5Ac(a2-3)Gal(b1-4)GlcNAc(b1-2)Man(a1-3)[Neu5Ac(a2-6)Gal(b1-4)GlcNAc(b1-2)Man(a1-6)]Man(b1-4)GlcNAc(b1-4)GlcNAc
Procedure, shortened: as §1

[35] = target: Neu5Ac(a2-3)Gal(b1-4)GlcNAc(b1-3)[Neu5Ac(a2-3)Gal(b1-4)GlcNAc(b1-6)]GalNAc
Procedure, shortened: as §1

[36] = target: Neu5Ac(a2-3)Gal(b1-4)[Fuc(a1-3)]GlcNAc(b1-3)Gal(b1-4)GlcNAc
Procedure, shortened: as §1

Neu5Ac(a2-6)Gal(b1-4)Glc = target: Neu5Ac(a2-6)Gal(b1-4)Glc
Procedure, shortened: as §1

[37] = target: Neu5Ac(a2-6)GalNAc(b1-4)GlcNAc6S
Procedure, shortened: as §1

[38] = target: Neu5Ac(a2-8)Neu5Ac(a2-8)Neu5Ac(a2-3)Gal(b1-4)Glc
Procedure, shortened: as §1

[39] = target: Neu5Ac(a2-8)Neu5Gc(a2-3)Gal(b1-4)GlcNAc
Procedure, shortened: as §1

[40] = target: Neu5Gc(a2-8)Neu5Ac(a2-3)Gal(b1-4)GlcNAc
Procedure, shortened: as §1

[41] = target: Neu5Gc(a2-8)Neu5Gc(a2-3)Gal(b1-4)GlcNAc(b1-3)Gal(b1-4)GlcNAc
Procedure, shortened: as §1

B1: PX14375l-pdi-526-25-526 (Parabacteroides distasonis) (protein)
chain: DEEPKSTLTDVAYYKTQSQMESNVNYLYRTGAIGSYVDFGSAYIGPFASIQEELTGYFSNSYEGQEIVCRYTRELTRQQNTMQLASKMDKVWDDCYRGINVANGAIKHMPEVPMDQATADRLTAEAKFFRAFNYFYLVKTFGAVPFYTDPYELAENMELPRTETSTIYNQIESDLKDAMNVLPEATFAANGHRITKYVAAMTLTDVYMYQHKYAEAAETVRIVVNSNHKLTTNDDLAMNSAFNKLRSTDDLDEAIYAYEYDNQISPSNWLPTYAFDGDASSNGLFGTYAITQKVHGPNDRYLNIYESNDLRRQPNQFYHWTYTNPKTGKVWNSVGNAACCWYYYDEDALLTTGRGTKDWNVYRYAEALLDAAESIAQSTGVTAEAAGYLAQVKARANMEGKTAAEIASSLQSMGKQAFIEECWTERLRELPLEFKMWDMCVRTGMFPNISETTPGQVTYIPLVGAKNASGATIKESDLLWPLSVNEIQRNPSLTQNEGYSAK
Which results are given for B1?
glycan array binding signal (z-score) [1]: -0.052; glycan array binding signal (z-score) [2]: 0.236; glycan array binding signal (z-score) [3]: 3.23; glycan array binding signal (z-score) [4]: 3.32; glycan array binding signal (z-score) [5]: -0.21; glycan array binding signal (z-score) [6]: 0.373; glycan array binding signal (z-score) [7]: -0.255; glycan array binding signal (z-score) [8]: 2.42; glycan array binding signal (z-score) [9]: -0.233; glycan array binding signal (z-score) [10]: -0.22; glycan array binding signal (z-score) [11]: 2.66; glycan array binding signal (z-score) (Fuc(b1-3)GlcNAc): -0.225; glycan array binding signal (z-score) (Gal(a1-3)Gal): -0.181; glycan array binding signal (z-score) [12]: -0.3; glycan array binding signal (z-score) [13]: 1.19; glycan array binding signal (z-score) [14]: 8.4; glycan array binding signal (z-score) [15]: -0.323; glycan array binding signal (z-score) [16]: -0.125; glycan array binding signal (z-score) (Gal(b1-4)Gal): -0.301; glycan array binding signal (z-score) [17]: 0.272; glycan array binding signal (z-score) [18]: 3.87; glycan array binding signal (z-score) [19]: -0.16; glycan array binding signal (z-score) [20]: 4.03; glycan array binding signal (z-score) [21]: 4.11; glycan array binding signal (z-score) [22]: 0.091; glycan array binding signal (z-score) [23]: 16.7; glycan array binding signal (z-score) [24]: -0.154; glycan array binding signal (z-score) [25]: -0.094; glycan array binding signal (z-score) (Gal6S(b1-3)GlcNAc6S): 9.53; glycan array binding signal (z-score) (Gal6S(b1-4)GlcNAc): -0.026; glycan array binding signal (z-score) [26]: -0.068; glycan array binding signal (z-score) (GalNAc3S(b1-4)GlcNAc): -0.071; glycan array binding signal (z-score) [27]: -0.225; glycan array binding signal (z-score) [28]: -0.168; glycan array binding signal (z-score) [29]: -0.1; glycan array binding signal (z-score) [30]: -0.095; glycan array binding signal (z-score) [31]: -0.022; glycan array binding signal (z-score) [32]: -0.236; glycan array binding signal (z-score) [33]: -0.214; glycan array binding signal (z-score) [34]: -0.134; glycan array binding signal (z-score) [35]: -0.205; glycan array binding signal (z-score) [36]: 0.129; glycan array binding signal (z-score) (Neu5Ac(a2-6)Gal(b1-4)Glc): 0.019; glycan array binding signal (z-score) [37]: 0.114; glycan array binding signal (z-score) [38]: -0.12; glycan array binding signal (z-score) [39]: 2.74; glycan array binding signal (z-score) [40]: -0.206; glycan array binding signal (z-score) [41]: -0.201
